VDR inh: vitamin D3 receptor (human) inhibition | P11473 | VDR-SRC2-3 peptide fluorescence polarization, 2 h | Potency, µM, without a hit: max response, negative = inhibition, most hits filed as inhibitors | 400,000 tested, 0.93% active; further: on the % scale 0 is the no-effect control and ±100 the full control effect
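Fluorescence polarization assay measuring small-molecule disruption of VDR binding to the coregulator peptide SRC2-3. Compounds were pin-transferred (23 nl) into the reagent mix and incubated 2 h at room temperature before reading.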
ASM inhibitor: blocks human secretory acid sphingomyelinase; P17405; placental ASM, HMU-PC fluorogenic substrate, 60 min; Potency, µM (doses to about 57.5 µM), inactives show at the highest dose activity change, negative = inhibition, hits mostly inhibitors; 340,000 tested, 0.006% active
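qHTS format. ASM enzyme prepared from human placenta hydrolyses the fluorogenic substrate HMU-PC0 (9 uM final) over 60 min at 37 °C after a 10 min compound preincubation.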
TDP1 block: blocks human tyrosyl-DNA phosphodiesterase 1; Q9NUW8; recombinant TDP1, AlphaScreen DNA substrate cleavage; Potency, µM (highest dose often 130 µM), inactives show at the highest dose activity change, negative = inhibition, hits mostly inhibitors; 350,000 tested, 0.28% active; AID 485290; further: on the % scale 0 is the no-effect control and ±100 the full control effect; nearly all actives have a fitted effect of over 40% in size
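Here, a 5' biotin and 3' phosphotyrosine-FITC DNA oligonucleotide reports Tdp1 activity: intact substrate bridges AlphaScreen beads, while cleavage leaves a 3' phosphate and drops signal. All incubations at room temperature.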
PLK1 PBD block: blocks phosphopeptide binding to human PLK1 polo-box domain | P53350 | Plk1 PBD binding of FITC phosphopeptide, fluorescence polarization | Potency, µM, inactives show max response, negative = inhibition, most hits filed as inhibitors | 360,000 tested, 2.8% active | AID 720504; further: series mostly up to about 57 µM; on the % scale 0 is the no-effect control and ±100 the full control effect; nearly all actives have a fitted effect of over 65% in size
Tb PFK inh: T. brucei PFK enzyme inhibition | O15648 | T. brucei PFK, ADP-Glo luminescence | Potency, µM (top dose mostly 57.5 µM), for the others: at the highest dose activity, negative = inhibition, usual class: inhibitors | 330,000 tested, 0.17% active;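 further: 0% = uninhibited 1x PFK enzyme wells and -100% = no-enzyme wells; nearly all actives have a fitted effect of over 60% in size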
Target sequence (O15648 whole entry, looked up): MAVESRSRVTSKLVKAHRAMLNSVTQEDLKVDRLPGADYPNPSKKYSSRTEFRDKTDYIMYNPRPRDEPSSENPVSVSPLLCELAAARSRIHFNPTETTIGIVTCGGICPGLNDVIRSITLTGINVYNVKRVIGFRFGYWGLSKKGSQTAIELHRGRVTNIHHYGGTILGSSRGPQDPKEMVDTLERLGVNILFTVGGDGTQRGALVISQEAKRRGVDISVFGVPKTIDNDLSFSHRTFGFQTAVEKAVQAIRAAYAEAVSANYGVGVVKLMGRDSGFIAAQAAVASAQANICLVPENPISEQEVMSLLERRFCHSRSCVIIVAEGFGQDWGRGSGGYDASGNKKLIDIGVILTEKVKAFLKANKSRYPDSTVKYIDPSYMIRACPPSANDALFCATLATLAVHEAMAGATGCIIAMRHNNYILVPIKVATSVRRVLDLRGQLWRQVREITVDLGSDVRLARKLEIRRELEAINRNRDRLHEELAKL
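ADP-Glo luminescence quantified ADP after 45 min at room temperature, with 1.25 nM T. brucei PFK, 0.1 mM ATP and 0.5 mM fructose-6-phosphate in pH 8.0 TEA buffer. qHTS titrations up to 57 µM; curves classified by quality.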
Pin1 inh: human Pin1 inhibition | Q13526 | Pin1 FP peptide displacement, HiFluor488, 10 min | Potency, µM (highest dose often 115 µM), inactives show top-dose activity, negative = inhibition, hits mostly inhibitors | 390,000 tested, 0.009% active | AID 504891; active means well fitted inhibition curve with a large enough effect in the polarisation, with a control signal flat, not every such curve was filed as active; inconclusive means small, poorly fitted or top-dose-only effect, or effect the other way, or a change in a side signal; inactive means no such curve, though single readings can be large or run the other way; the % refers to the polarisation; further: on the % scale 0 is the no-effect control and ±100 the full control effect
Numbers without * were called inactive; [ ] = another dose, or the depositor's remark. An excerpt weighted towards active compounds, which were near 3.1% of everything screened. Unless noted, the call rests on the fitted dose curve; in most records, active means well fitted curve in the direction sought with a large enough effect; inconclusive means small, poorly fitted or top-dose-only effect, or another doubt; inactive means no such curve, though single readings can be large; an effect the other way counts as inactive or inconclusive. Potency means the concentration at half of the fitted maximal effect.

Results for CC1CCC(O)C/C1=C\C=C1/CCCC2(C)C1CCC2C(C)/C=C/C(C)C(C)C (stereo unspecified) ?
VDR inh: inconclusive; TDP1 block: 11.5%

Results for CCOC(=O)c1cc(-c2ccccc2)n(-c2cccc(C(=O)Nc3ccc(OC)cc3)c2)c1C ?
VDR inh: -2.5%; TDP1 block: 4.7%; Pin1 inh: 7.4%

How did CCOc1ccc(CN(C)C(=O)c2ccc3ccccc3n2)cc1 do in these assays?
VDR inh: -1.8%; ASM inhibitor: 22.3%; TDP1 block: 6.8%; PLK1 PBD block: -0.9%; Tb PFK inh: 2.0%; Pin1 inh: -5.3%

What do the screens show for `O=[S+]([O-])(c1c(F)cccc1F)N1CCN([S+](=O)([O-])c2csc3ccccc23)CC1`?
Pin1 inh: -1.5%

How did CCOC(=O)c1c(C)n(C)c2ccc(O)c(CN(C)C)c12 do in these assays?
VDR inh: 9.4%; ASM inhibitor: 1.6%; TDP1 block: 9.2%; PLK1 PBD block: 2.4%; Tb PFK inh: 0.0%; Pin1 inh: 2.1%

How did Cc1ccc(NC2Sc3ccccc3NC2=O)cc1 (stereo unspecified) do in these assays?
VDR inh: 11.2µM*; ASM inhibitor: -1.5%; TDP1 block: 8.3%; PLK1 PBD block: 9.47µM*; Tb PFK inh: inconclusive; Pin1 inh: -2.3%

Results for O=C(O)CSc1nnc(CNc2cccc(C(F)(F)F)c2)n1Cc1ccco1 ?
VDR inh: -26.3%; ASM inhibitor: 4.3%; TDP1 block: 2.0%; PLK1 PBD block: -14.5%; Tb PFK inh: -6.4%; Pin1 inh: -8.0%

What do the screens show for `Cc1ccc(S(=O)(=O)/N=C(/NC(=S)Nc2ccccc2)c2ccccc2)cc1`?
VDR inh: -25.2%; ASM inhibitor: -4.7%; TDP1 block: -0.9%; PLK1 PBD block: inconclusive; Tb PFK inh: 3.9%; Pin1 inh: -6.8%

Results for CCCCc1c(C)nc2ccc(Br)cc2c1SCCC#N ?
TDP1 block: -1.9%; Tb PFK inh: -8.0%

How did COC(=O)C1=C(C(=O)OC)[C@@H]2Nc3ccccc3[C@@]23C[C@@H](C(=O)OC)N(S(=O)(=O)c2ccc4c(c2)OCCN4C)C3=N1 do in these assays?
TDP1 block: 13.4%[12.3 µM]

What do the screens show for `Cc1c(Cl)cccc1NC(=S)Nn1cnnc1`?
VDR inh: 79.4µM*; ASM inhibitor: 1.3%; TDP1 block: -3.8%; PLK1 PBD block: 7.52µM*; Tb PFK inh: -8.8%; Pin1 inh: 9.6%

Results for CC(C)[C@H](NC(=O)c1ccccc1Cl)C(=O)Nc1nc(-c2ccccn2)cs1 ?
VDR inh: -17.5%; ASM inhibitor: 3.0%; TDP1 block: 7.7%; PLK1 PBD block: -3.6%; Tb PFK inh: 9.6%; Pin1 inh: 9.5%

What do the screens show for `O=C1NN(c2ccccc2)C(=O)/C1=C/c1coc2ccccc2c1=O`?
VDR inh: 39.8µM*; ASM inhibitor: 6.6%; TDP1 block: 0.0%; PLK1 PBD block: inconclusive; Tb PFK inh: 9.6%; Pin1 inh: inconclusive

Results for Cc1ccc(CN2CCN(/N=C/c3cc(Br)cc(Br)c3O)CC2)cc1 ?
VDR inh: inconclusive; ASM inhibitor: -8.1%; TDP1 block: -2.6%; PLK1 PBD block: 16.8µM*; Tb PFK inh: 4.3%; Pin1 inh: 7.8%

How did CCOc1ccc(-n2c(N)c(C(=O)NCc3cccnc3)sc2=S)cc1 do in these assays?
VDR inh: -24.6%; ASM inhibitor: -4.4%; TDP1 block: -3.4%; PLK1 PBD block: 26.7µM*; Tb PFK inh: -9.3%; Pin1 inh: -6.5%

Results for O=C1[C@H]2CCC=C[C@H]2[C@H](c2cccc(Br)c2)N1Cc1ccccc1 ?
VDR inh: inconclusive; ASM inhibitor: -8.5%; TDP1 block: -0.7%[56.1 µM]; PLK1 PBD block: 21.2µM*; Tb PFK inh: -0.2%; Pin1 inh: 2.3%

How did Cn1cc(Cl)c(C(=O)NNC(=S)NCc2ccco2)n1 do in these assays?
VDR inh: inconclusive; ASM inhibitor: -1.5%; TDP1 block: 2.5%; PLK1 PBD block: 26.7µM*; Tb PFK inh: -0.2%; Pin1 inh: 2.6%

What do the screens show for `COc1ccccc1NC(=O)c1ccc(-c2nc(COc3ccc(C)cc3)c(C)o2)cc1`?
VDR inh: 3.1%; TDP1 block: 2.8%; Pin1 inh: 6.8%

How did Cc1ccc(NC(=O)c2cc(C)nc3ccccc23)c(C)c1 do in these assays?
VDR inh: 5.9%; ASM inhibitor: -1.1%; PLK1 PBD block: -15.1%; Tb PFK inh: -0.9%; Pin1 inh: 2.8%

Assay outcomes (PubChem BioAssay)
